Experimental findings from PubChem BioAssay (EPA / NIEHS) are described below.

As a reminder, the AC50 is the midpoint of the concentration-response curve, whichever way the signal moves.

Structures are written as SMILES. “And” between values parts separate entries of the source, which are not always exact repeats. Equal entries are not always repeated. The source made the active and inactive calls. The calls were made as follows: active = hit-call score of the fitted dose curve at least 0.9, where 1 is the maximum; inactive = score below 0.9.

Experiment [1] is described as follows: ATG_M_32_CIS: Attagene CIS-FACTORIAL HepG2 Assay for M32 Transcription Factor (Internal Marker) (AID 2282949).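 Also: background control marker of the multiplexed CIS panel rather than a real target.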 The note with it: HepG2 Attagene cis-factorial M32 reporter, mRNA; actives raise or lower the signal. The essentials:
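HepG2 transfectants (cis-regulated reporter transcription units) dosed 24 h. Reporter mRNA by RT-PCR plus CE, analysed as gain or loss relative to DMSO.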

A short description of experiment [2]: ATG_M_06_CIS: Attagene CIS-FACTORIAL HepG2 Assay for M06 Transcription Factor (Internal Marker) (AID 2282950). The settings on record: HepG2 Attagene CIS-FACTORIAL M06 internal marker reporter; actives raise or lower the signal. The method, boiled down:
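Fluorescence-labelled RT-PCR products from cis-promoter reporter units, cut with HpaI and resolved by capillary electrophoresis, give the signal. Cells are human HepG2, dosed for 24 h. Serves as background control, fitted relative to DMSO.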

Experiment [3] addresses Hypoxia-inducible factor 1-alpha (Homo sapiens) (UniProt Q16665). Kind of experiment: ATG_HIF1a_CIS: Attagene CIS-FACTORIAL HepG2 Assay for human Hypoxia Inducible Factor 1 (HIF1A) (AID 2282951). The settings on record: HepG2 Attagene cis-factorial HIF1a reporter transcription; actives raise or lower the signal. The essentials: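 Measures endogenous transcription-factor activity through cis-regulated reporter mRNA in HepG2. Cells dosed 24 h; transcripts quantified by RT-PCR with 6-FAM-labelled products separated by capillary electrophoresis; DMSO serves as negative control.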

Experiment [4] addresses Hepatocyte nuclear factor 6 (Homo sapiens) (UniProt Q9UBC0). The experiment in a line: ATG_HNF6_CIS: Attagene CIS-FACTORIAL HepG2 Assay for human Hepatocyte Nuclear Factor 6 (HNF6) (AID 2282952). The settings on record: HepG2 Attagene cis-factorial HNF6 reporter transcription; actives raise or lower the signal. The method, boiled down: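 Readout: fluorescent reporter-transcript fragments resolved by capillary electrophoresis after RT-PCR, reflecting endogenous factor activity in transfected HepG2. Exposure 24 h. Gain or loss of signal fitted bidirectionally against DMSO.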

Experiment [5] is described as follows: ATG_MRE_CIS: Attagene CIS-FACTORIAL HepG2 Assay for human Metal Responsive Element (MRE) (AID 2282954). The note with it: HepG2 MRE cis-reporter transcription, Attagene multiplex; actives raise or lower the signal. The essentials:
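Measured here is mRNA induction from an MRE cis-element reporter in HepG2 after 24 h, quantified by fluorescence of labelled RT-PCR products on capillary electrophoresis; gain- and loss-of-signal fits use DMSO as baseline.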

A short description of experiment [6]: ATG_PBREM_CIS: Attagene CIS-FACTORIAL HepG2 Assay for human Phenobarbital-responsive Enhancer Module (PBREM) (AID 2282955). The settings on record: HepG2 PBREM cis-reporter, Attagene multiplexed transcription; actives raise or lower the signal. The method, boiled down:
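Fluorescence of labelled reporter cDNA fragments, resolved by capillary electrophoresis, gives mRNA induction in transfected HepG2 cells treated for 24 h; DMSO serves as negative control and baseline.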

The target of experiment [7] is Paired box protein Pax-6 (Homo sapiens) (UniProt P26367). Kind of experiment: ATG_Pax6_CIS: Attagene CIS-FACTORIAL HepG2 Assay for human Paired Box 6 (PAX6) (AID 2282956). The note with it: HepG2 CIS-FACTORIAL PAX6 reporter transcription, RNA readout; actives raise or lower the signal. The method, boiled down:
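Readout: reporter transcript fluorescence after RT-PCR and capillary electrophoresis. Cells: HepG2, transiently transfected with cis-regulated MRTUs. Exposure 24 h. Gain or loss of signal fitted bidirectionally relative to DMSO.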

The nature of experiment [8]: ATG_PXRE_CIS: Attagene CIS-FACTORIAL HepG2 Assay for human Pregnane X Receptor Element (PXRE) (AID 2282957). The note with it: HepG2 Attagene CIS-FACTORIAL PXRE reporter, mRNA; actives raise or lower the signal. The essentials: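 Read-out: fluorescence of reporter-specific RT-PCR products resolved by capillary electrophoresis, fitted bidirectionally relative to DMSO. Human HepG2 liver cells carried transfected cis-promoter reporter units and were exposed to chemicals for 24 h.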

Experiment [9] in a line: ATG_PPRE_CIS: Attagene CIS-FACTORIAL HepG2 Assay for human Peroxisome Proliferator-activated Response Element (PPRE) (AID 2282958). The note with it: HepG2 PPRE cis-element reporter, Attagene transcription factor profiling; actives raise or lower the signal. The essentials: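 Cells are first transfected transiently with the multiplexed reporter library, then dosed for 24 h. Total RNA is reverse-transcribed, amplified, fluorescently end-labeled and HpaI-cut before capillary electrophoresis; activity is fitted bidirectionally against DMSO controls.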

The target in experiment [10] is Heat shock factor protein 1 (Homo sapiens) (UniProt Q00613). Kind of experiment: ATG_HSE_CIS: Attagene CIS-FACTORIAL HepG2 Assay for human Heat Shock Transcription Factor 1 (HSE) (AID 2282953). The settings on record: HepG2 HSE cis-reporter, Attagene RNA transcription; actives raise or lower the signal. The method, boiled down:
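After a 24 h incubation with test chemical, transfected HepG2 cells were harvested for RNA; reporter transcripts were measured by RT-PCR and capillary electrophoresis. Values reflect gain or loss of signal relative to DMSO.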

Sequence of Hepatocyte nuclear factor 6 (Homo sapiens) (Q9UBC0 whole entry, looked up, the tested form may be a part): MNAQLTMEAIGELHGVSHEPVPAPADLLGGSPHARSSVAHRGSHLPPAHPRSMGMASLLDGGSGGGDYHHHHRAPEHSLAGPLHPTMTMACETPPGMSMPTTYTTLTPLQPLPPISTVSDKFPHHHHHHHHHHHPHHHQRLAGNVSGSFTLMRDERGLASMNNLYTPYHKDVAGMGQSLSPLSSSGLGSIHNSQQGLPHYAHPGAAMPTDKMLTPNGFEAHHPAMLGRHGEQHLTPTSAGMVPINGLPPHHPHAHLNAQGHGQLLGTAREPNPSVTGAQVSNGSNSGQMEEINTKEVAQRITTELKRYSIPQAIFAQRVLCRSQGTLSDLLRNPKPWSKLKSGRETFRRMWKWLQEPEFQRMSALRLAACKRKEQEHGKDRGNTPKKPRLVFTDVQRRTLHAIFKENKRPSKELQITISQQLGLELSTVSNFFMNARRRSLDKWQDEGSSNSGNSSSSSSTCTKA
Sequence of Paired box protein Pax-6 (Homo sapiens) (P26367 whole entry, looked up): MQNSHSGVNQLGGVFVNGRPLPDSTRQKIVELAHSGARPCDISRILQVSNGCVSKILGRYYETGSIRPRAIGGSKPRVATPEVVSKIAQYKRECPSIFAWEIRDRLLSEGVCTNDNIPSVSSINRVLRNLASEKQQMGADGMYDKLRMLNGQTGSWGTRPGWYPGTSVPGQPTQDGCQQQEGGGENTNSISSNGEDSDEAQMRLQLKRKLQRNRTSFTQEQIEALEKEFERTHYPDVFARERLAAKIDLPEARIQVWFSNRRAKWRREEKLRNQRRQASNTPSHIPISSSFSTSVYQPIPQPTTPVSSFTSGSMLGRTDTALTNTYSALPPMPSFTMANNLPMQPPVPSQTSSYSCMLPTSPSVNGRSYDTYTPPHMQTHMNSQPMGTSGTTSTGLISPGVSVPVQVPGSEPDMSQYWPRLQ
Sequence of Heat shock factor protein 1 (Homo sapiens) (Q00613 whole entry, looked up): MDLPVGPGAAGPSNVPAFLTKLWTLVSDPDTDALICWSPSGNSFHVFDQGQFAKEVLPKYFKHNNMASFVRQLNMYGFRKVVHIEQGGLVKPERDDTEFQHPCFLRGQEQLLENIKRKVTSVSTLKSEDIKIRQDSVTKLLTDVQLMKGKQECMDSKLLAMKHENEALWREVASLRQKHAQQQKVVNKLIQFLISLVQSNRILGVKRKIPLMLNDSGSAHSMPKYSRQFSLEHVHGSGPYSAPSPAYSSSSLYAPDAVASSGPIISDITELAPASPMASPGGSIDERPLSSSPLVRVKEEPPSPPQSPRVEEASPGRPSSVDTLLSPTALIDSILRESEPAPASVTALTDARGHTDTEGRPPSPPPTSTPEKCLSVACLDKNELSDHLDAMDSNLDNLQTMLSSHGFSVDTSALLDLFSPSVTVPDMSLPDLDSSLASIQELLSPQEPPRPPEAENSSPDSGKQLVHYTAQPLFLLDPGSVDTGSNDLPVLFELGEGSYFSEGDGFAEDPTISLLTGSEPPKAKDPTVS
Sequence of Hypoxia-inducible factor 1-alpha (Homo sapiens) (Q16665 whole entry, looked up): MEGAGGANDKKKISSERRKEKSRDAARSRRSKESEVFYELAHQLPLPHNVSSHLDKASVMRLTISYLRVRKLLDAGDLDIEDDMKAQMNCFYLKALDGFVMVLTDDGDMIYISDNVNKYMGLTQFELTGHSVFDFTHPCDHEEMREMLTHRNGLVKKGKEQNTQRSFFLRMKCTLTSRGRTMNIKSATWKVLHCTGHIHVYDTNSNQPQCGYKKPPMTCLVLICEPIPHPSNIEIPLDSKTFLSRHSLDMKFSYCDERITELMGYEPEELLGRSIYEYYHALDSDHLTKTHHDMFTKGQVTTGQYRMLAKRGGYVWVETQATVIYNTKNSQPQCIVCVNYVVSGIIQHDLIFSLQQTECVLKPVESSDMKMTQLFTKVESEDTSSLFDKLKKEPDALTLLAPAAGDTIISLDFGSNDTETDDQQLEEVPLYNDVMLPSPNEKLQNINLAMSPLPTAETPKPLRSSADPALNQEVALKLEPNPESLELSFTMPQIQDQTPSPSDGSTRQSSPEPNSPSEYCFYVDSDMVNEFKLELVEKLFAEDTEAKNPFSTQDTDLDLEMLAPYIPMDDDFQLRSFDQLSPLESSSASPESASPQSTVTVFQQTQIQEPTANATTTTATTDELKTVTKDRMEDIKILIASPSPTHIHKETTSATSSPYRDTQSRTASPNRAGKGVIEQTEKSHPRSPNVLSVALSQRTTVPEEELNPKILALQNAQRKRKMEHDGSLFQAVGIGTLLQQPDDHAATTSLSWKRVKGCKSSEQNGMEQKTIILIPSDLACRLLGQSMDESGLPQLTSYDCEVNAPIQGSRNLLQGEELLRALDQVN

Take `C=CC(Cl)CCl` (configuration not stated): the outcome in experiment [1], in experiment [2], in [3], in [4], in experiment [5] and in experiment [6] was inactive. Besides, the call in experiment [7] was inactive. Besides, in [8], the AC50 was 3.12 µM (active).

Consider `OC(Cc1ccccc1Cl)(Cn1[nH]cnc1=S)C1(Cl)CC1` (configuration not stated), for which the compound was called inactive in [1], in experiment [2], in [3], in experiment [4], in experiment [7] and in experiment [9]. Moreover, the AC50 in experiment [5] is 77.6 µM (active); in [6] it was 21.7 µM (active); in experiment [8], 4.27 µM (active).

For `CC(C)=CC1C(C(=O)OCc2cccc(Oc3ccccc3)c2)C1(C)C` (configuration not stated), the outcome in [1], in [2], in experiment [3], in [4], in experiment [5] and in [6] was inactive. In addition, in [7], the result was inactive. Besides, the AC50 in experiment [8] was 3.43 µM (active).

With `CCOP(=S)(OCC)O/N=C(\C#N)c1ccccc1`, the compound was called inactive in experiment [1], in experiment [2], in experiment [4], in experiment [10] and in experiment [7]. Besides, the figures for the AC50 in [3], in experiment [8] and in experiment [9] were 67.2 µM (active), 2.2 µM (active) and 7.85 µM (active), respectively.

For the compound `ClCc1ccccc1CCl`, the outcome in [1], in experiment [2], in [3], in [6] and in [9] was inactive. The AC50 in [4] is 23.1 µM (active); in experiment [10] it was 21.7 µM (active); in [7], 25.7 µM (active); in [8], 18.3 µM (active).

Turning to `Cc1cc(Cl)ccc1OC(C)C(=O)O` (configuration not stated), the compound was classed as inactive in [1], in [2], in experiment [3], in experiment [4], in [5] and in [6]. Moreover, the result in [7] and in experiment [8] was inactive. In addition, in [9], the AC50 is 68.4 µM (active).

On to `CCCCCCCCCCBr`, for which the result in experiment [1], in [2], in experiment [3], in [4], in [10] and in [7] was inactive. Moreover, the compound was called inactive in [9]. In addition, the concentration at half-maximal activity (AC50) in experiment [8] is 27.7 µM (active).

`N#CS`: the compound was classed as inactive in experiment [1], in experiment [2], in experiment [3], in experiment [4], in experiment [10] and in experiment [7]. The call in experiment [8] and in experiment [9] was inactive.

Take `Cc1ccccc1OP(=O)(Oc1ccccc1)Oc1ccccc1`: the compound was called inactive in experiment [1], in [2], in experiment [3], in [4], in experiment [10] and in experiment [7]. In addition, in [9], the call was inactive.

As to `CC1(C)COP(Oc2ccccc2)OC1`, the outcome in experiment [1], in [2], in [3], in experiment [4], in experiment [10] and in [6] was inactive. Further, the outcome in experiment [7] was inactive.

Consider `C[C@]12CC[C@@H](O)C[C@@H]1CC[C@@H]1[C@@H]2CC[C@]2(C)C(=O)CC[C@@H]12`, for which the outcome in experiment [1], in [2], in [4], in [10], in [5] and in [7] was inactive.

Turning to `N#Cc1ccc(Cl)cc1`, the outcome in experiment [1], in experiment [2], in experiment [3], in experiment [4], in experiment [5] and in experiment [6] was inactive. Besides, the compound was called inactive in experiment [7] and in experiment [9]. Besides, in experiment [8], the AC50 is 54.6 µM (active).

For `c1csc(-c2ccc(-c3cccs3)s2)c1`, the call in experiment [1], in experiment [2], in [4] and in experiment [7] was inactive. Also, the AC50 in experiment [3] is 3.28 µM (active); in experiment [5], 3.99 µM (active); in experiment [6], 2.58 µM (active); in experiment [8], 5.21 µM (active); in experiment [9], 2.09 µM (active).

For the compound `OCCN(CCO)CCO`, the compound was classed as inactive in experiment [1], in [2], in [3], in experiment [4], in experiment [6] and in experiment [7]. Also, the outcome in experiment [8] was inactive.

With `O=C1c2ccccc2C(=O)C1C(=O)C(c1ccccc1)c1ccc(Cl)cc1` (configuration not stated), the compound was called inactive in experiment [1] and in experiment [3]. Besides, the AC50 in experiment [2] was 88.4 µM (active); in experiment [4], 61.5 µM (active); in experiment [6], 9.73 µM (active); in experiment [7], 8.23 µM (active); in [8], 1.51 µM (active); in experiment [9], 3.53 µM (active).

In the case of `CS(=O)(=O)c1ccc(C(=O)C2C(=O)CCCC2=O)c(Cl)c1COCC(F)(F)F`, the compound was called inactive in [1], in experiment [2], in [3], in experiment [4], in experiment [5] and in [6]. The compound was called inactive in experiment [7] and in [9]. Further, the AC50 in experiment [8] is 26.4 µM (active).

For the compound `O=C(O)c1cc(I)cc(I)c1I`, the result in [1], in [2], in experiment [3], in [4], in [5] and in experiment [6] was inactive. Moreover, the result in experiment [7] was inactive. Moreover, the AC50 in experiment [8] was 30.3 µM (active); in experiment [9] it was 27.8 µM (active).

In the case of `C=CC(=O)NC(C)(C)CC(C)=O`, the compound was called inactive in [1], in experiment [2], in experiment [3], in [4], in experiment [5] and in experiment [6]. The compound was classed as inactive in experiment [7], in experiment [8] and in experiment [9].

Take `C#C[C@]1(O)CC[C@H]2[C@@H]3CCC4=CC(=O)CC[C@]4(C)[C@H]3CC[C@@]21C`: the outcome in experiment [1], in experiment [2], in [4], in experiment [10], in experiment [5] and in experiment [6] was inactive. Moreover, the outcome in experiment [7] and in experiment [9] was inactive.

Turning to `Nc1nc(N)nc(Cl)n1`, the call in experiment [1], in experiment [2], in [3], in experiment [4], in experiment [5] and in [7] was inactive. In experiment [8], the compound was classed as inactive.

In the case of `CCC[N+](CCC)(CCC)CCC`, the result in experiment [1], in experiment [2], in experiment [3], in [4], in experiment [5] and in [6] was inactive. Further, the result in [7], in [8] and in experiment [9] was inactive.

As for `NNCCO`, the call in experiment [1], in experiment [2], in experiment [3], in [4], in experiment [5] and in [7] was inactive. In addition, the outcome in [8] was inactive.

For the compound `O=C1C[C@@H]2OCC=C3CN4CC[C@]56c7ccccc7N1[C@H]5[C@H]2[C@H]3C[C@H]46`, the result in experiment [1], in experiment [2], in [4], in experiment [10], in [5] and in [6] was inactive. The compound was called inactive in [7]. Besides, in [8], the AC50 is 44.6 µM (active) and 10.9 µM (active).

As to `CC(C)[C@H](C(=O)OC(C#N)c1cccc(Oc2ccccc2)c1)c1ccc(OC(F)F)cc1` (some centres not stated), the result in experiment [1], in experiment [2], in experiment [3], in experiment [4], in experiment [7] and in experiment [9] was inactive. The AC50 in [6] is 1.18 µM (active); in experiment [8], 0.396 µM (active).

Regarding `CCCCOC(C)=O`, the compound was called inactive in [1], in experiment [2], in experiment [3], in experiment [4], in experiment [5] and in [7]. Also, the outcome in [8] and in [9] was inactive.

Take `C=C(C)C(=O)OCC(CC)CCCC` (configuration not stated): the compound was classed as inactive in [1], in experiment [2], in experiment [3], in [4], in [5] and in [7]. Also, the call in [8] was inactive.

Turning to `CN(C)CCN(C)C`, the call in [1], in [2], in experiment [3], in [4], in [5] and in experiment [7] was inactive. Besides, the compound was called inactive in experiment [8] and in experiment [9].
